CHX counter: affects cycloheximide protein synthesis inhibition readout, counter-screen | AID 2314 | max response, % | hit rate 12% among 300,000 | cell reporter, cycloheximide protein synthesis inhibition counterscreen; in the data active means max response mostly above about 13%, no sharp cut-off; inactive means mostly below about 14%; further: read at 38.3 µM for the half of the compounds with a filed dose
SARS PLpro yeast: SARS-CoV PLP inhibition in yeast; Potency, µM (top dose mostly 32.9 µM), actives largely listed as activators; hit rate 0.19% among 330,000; S. cerevisiae expressing SARS-CoV PLpro, growth rescue; AID 485353; calls by dose curve; further: nearly all actives have a fitted effect of over 55% in size
Shiga inhibitor: inhibitors of Shiga toxin in Vero cells | Vero cells, Shiga toxin protein synthesis inhibition reporter | inhibition, % at 38.7 µM | hit rate 9.2% among 290,000; in the data active means inhibition mostly above about 28%, no sharp cut-off; inactive means mostly below about 43%
Pf growth 48h: P. falciparum growth inhibition at 48 hours (one generation) | P. falciparum luciferase growth in erythrocytes, 48 h | Potency, µM (highest dose often 28.7 µM), usual class: inhibitors | hit rate 5.9% among 310,000
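Parasite viability was followed by luminescence of a genomically integrated firefly luciferase. Cultures held 0.1% parasitemia at 2% hematocrit (final), incubated under 5% CO2 at 37 C.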
Pf growth 96h: P. falciparum growth inhibition at 96 hours; P. falciparum luciferase reporter growth, 96 h; hit rate 6.9% among 320,000; Potency, µM (titrated, usually from 28.7 µM), most hits filed as inhibitors
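Parasite growth measured via integrated firefly luciferase reporter in P. falciparum. Infected erythrocytes at 2% hematocrit, 0.05% parasitemia final were treated 96 hours at 37 C under 5% CO2, and luminescence was read.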
NS1 function inh: inhibitors of influenza NS1 protein function; Potency, µM (top dose mostly 46.1 µM); AID 2326; hit rate 0.4% among 270,000; calls by dose curve; further: actives are rising curves; nearly all actives have a fitted effect of over 50% in size
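In this qHTS, NS1 from influenza A is expressed in budding yeast, where it slows growth. Cells are switched from glucose to 2% galactose medium (pH 6.0, -URA), treated with compound, and growth recovery is read at OD600.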
Numbers stand for hits; – = inactive; ? = inconclusive; · = no result shown; + = active, no number; ! = not confirmed by another sample; [ ] = another dose, or the depositor's remark. The list is not random: actives were taken first. Their share in the collection is about 21%. Unless noted, the call rests on the fitted dose curve; in most records, active means well fitted inhibition curve with a large enough effect; inconclusive means small, poorly fitted or top-dose-only effect, or another doubt; inactive means no such curve, though single readings can be large or run the other way.

SMILES	CHX counter	SARS PLpro yeast	Shiga inhibitor	Pf growth 48h	Pf growth 96h	NS1 function inh
c1ccc(-c2nnsc2-c2ncc[nH]2)cc1	–	–	–	–	–	–
O=C(NCCC1=CCCCC1)c1cc(COc2ccc(F)cc2Cl)on1	–	–	–	–	?	–
O=C(Nc1ccc(Cl)c([N+](=O)[O-])c1)c1ccc2c(c1)OCCO2	33.2	–	61.9	–	–	·
CC(=O)N(C1=C(Cl)C(=O)c2ccccc2C1=O)C1CCCCC1	–	–	–	?	?	–
Cc1ccc(N(C(C)C(=O)Nc2cc(Cl)ccc2Oc2ccccc2)S(C)(=O)=O)cc1 (configuration not stated)	–	–	–	4.7µM	7.4µM	–
O=[N+]([O-])c1cccc2c(N3CCCC3)ccnc12	21	–	–	?	–	–
COc1ccc([N+](=O)[O-])cc1N(CC(O)CN(C)C)S(=O)(=O)c1ccc(C)cc1 (configuration not stated)	–	–	–	–	–	–
CCn1ncc2c(OCc3ccc(C#N)cc3)cc(C)nc21	–	–	–	·	15µM	–
COc1ccc2nc(NC(=O)CSc3ccccc3)sc2c1	57	–	138	·	–	–
CSCCC1NC(=O)N(C(C)C(=O)Nc2cc(Cl)cc(Cl)c2)C1=O (configuration not stated)	–	–	–	–	?	–
COC(=O)c1ccc(Cn2nc(-c3cc(C)ccc3C)ccc2=O)cc1	–	–	–	–	–	–
O=C(C1CC(=O)N(c2ccc(F)cc2)C1)N1CCCCCC1 (configuration not stated)	–	–	–	–	–	–
Cc1ccnc(NC(=O)c2ccc3c(c2)OCO3)c1	25.3	–	66.4	–	–	–
CC(=O)NCCc1nc2cc(NC(=O)COc3cccc(C)c3)ccc2n1C	–	–	–	–	?	–
O=C1NC2(CCCCC2)C(=O)N1Cc1cccc(C(F)(F)F)c1	–	–	–	–	?	·
COc1ccc(OCc2cc(C(=O)N(C)CCC3CCOCC3)no2)c(Cl)c1	32	–	60	–	?	–
CC(/C=N/Nc1nnc(C)c(=O)[nH]1)=C\c1ccccc1	26	–	81	–	–	–
O=C1/C(=C/c2cccc(Br)c2)SC(=S)N1/N=C/c1cc([N+](=O)[O-])ccc1O	–	?	–	–	–	–
COc1ccc(-c2csc(Nc3ncccc3C)n2)cc1	–	–	–	–	–	–
CCc1ccc(NC(=O)COC(=O)c2nc3nc(C)cc(C)n3n2)cc1	·	–	·	–	–	·
CC/C(=N\NC(=O)c1ccccc1)c1c(O)n(Cc2ccccc2)c(=O)[nH]c1=O	57	–	54	–	–	–
Cc1ccc(S(=O)(=O)N2CCCCC2C(=O)NCc2ccco2)cc1 (configuration not stated)	–	–	–	?	5.2µM	–
CCCCOCCCn1c(N)c(C(=O)OC(C)COC)c2nc3ccccc3nc21 (configuration not stated)	–	–	–	4.7µM	?	–
CCOc1nc(-c2ccccc2)ccc1-c1noc(COc2ccccc2)n1	–	–	–	?	–	–
CCN(CCCNC(=O)CN(C)S(=O)(=O)c1cccc2nsnc12)c1cccc(C)c1	–	–	–	?	8.3µM	–
SMILES	CHX counter	SARS PLpro yeast	Shiga inhibitor	Pf growth 48h	Pf growth 96h	NS1 function inh
O=C(CSc1nnc(Cc2ccccc2)o1)Nc1ccc2c(c1)OCO2	38	–	–	·	–	–
COc1ccccc1CNC(=O)c1nn(-c2ccc(C)cc2)c(=O)c2c1c1ccccc1n2C	–	·	–	–	?	–
O=C(CSc1ccccn1)Nc1ccc(Cl)cn1	22.6	–	–	–	–	–
CC(NC(=O)CSc1nnc(-c2cccnc2)n1N)c1ccccc1 (configuration not stated)	–	–	–	–	?	–
C/C(CC(=O)N1CCN(C=O)CC1)=N\NC(=O)c1cc2ccccc2cc1O	–	14.1µM	–	–	–	–
COc1ccc2c(c1)CCc1c(C(=O)N3CC4(C)CC3CC(C)(C)C4)noc1-2 (configuration not stated)	–	–	–	15µM	?	–
COc1ccccc1Nc1nc2ccccc2n2cnnc12	–	–	–	–	–	–
Cc1cc(-n2c(SCC(=O)NCCC3=CCCCC3)nc3n[nH]c(C)c3c2=N)ccc1Cl	–	–	–	?	4.7µM	–
CCOC(=O)CN1C(=O)C(Sc2n[nH]c(-c3ccc(O)cc3)n2)CCc2ccccc21 (configuration not stated)	–	–	–	·	?	–
c1ccc(-c2nc(NCC3CCCO3)c3oc4ccccc4c3n2)cc1 (configuration not stated)	–	–	–	·	14.7µM	–
FC(F)(F)c1cnc(-c2cnc(-c3ccncc3)nc2)c(Cl)c1	20	–	–	–	–	·
CN(C)c1ccc(C(=S)Nc2ccccc2)cc1	89	–	128	–	–	–
CN(C)c1cc(O)c(C(=S)Nc2ccccc2)c(N(C)C)c1	22	–	41	?	–	–
O=C(N/N=C1/CN2CCC1CC2)c1cc2ccccc2cc1O	–	–	–	13µM	–	–
C#Cc1ccc([C@@H]2C=C(C(=O)O)O[C@H](OCc3ccc(CO)cc3)C2)cc1	–	–	–	–	–	–
CN1CCCN(C(=O)c2cccc3ccccc23)CC1	–	–	–	–	–	–
COc1ccc(O)c(C(=O)c2cnn(-c3ccccn3)c2)c1	33	–	63	–	–	–
O=C(Nc1ccc(S(=O)(=O)NC2=NCCCCC2)cc1)c1ccccc1Cl	–	–	–	–	–	–
Cc1ccc(C(c2c(C)n(C)n(-c3ccccc3)c2=O)c2c(C)n(C)n(-c3ccccc3)c2=O)s1	–	–	–	?	?	·
COc1ccc(-c2csc(Nc3ncccc3C)n2)cc1OC	34	–	139	–	?	–
Cc1ccnc(N2C(=O)c3ccccc3C2O)c1 (configuration not stated)	39	–	–	·	–	–
CC(C)[C@H](NC(=O)c1ccccc1)C(=O)OCC(=O)N1CCN(C(=O)c2ccco2)CC1	–	–	–	–	–	–
O=C(NC(=S)Nc1ccc(O)cc1)C1CCCC1	·	–	·	–	–	·
CCN(CC(=O)Nc1ccccc1OC)C(=O)c1ccc(N(C)S(=O)(=O)c2ccc(C)cc2)cc1	·	–	·	–	?	·
Cc1oc2cc(Br)c(O)c(Br)c2c1-c1ccccc1	18	–	59	–	–	–
SMILES	CHX counter	SARS PLpro yeast	Shiga inhibitor	Pf growth 48h	Pf growth 96h	NS1 function inh
Cc1ccc(N(CC(=O)Nc2cc(Cl)ccc2Oc2ccccc2)S(C)(=O)=O)c(C)c1	–	–	–	·	12µM	–
CC12CCC(C(=O)Nc3ccccc3)(C/C1=N\O)C2(C)C (configuration not stated)	–	–	–	?	–	–
CC1(C)Cc2c(C#N)c(SCCC#N)nc(N3CCOCC3)c2CO1	–	–	–	?	?	–
CCOC(=O)c1c(CS(=O)(=O)c2ccccc2)n(C)c2cc(Br)c(O)c(CN(C)C)c12	–	–	–	9.3µM	–	–
Cc1ccc(C)c(C(=O)COc2ccccc2[N+](=O)[O-])c1	36	–	26	–	–	–
COc1ccc(Br)cc1C1CC(=O)C(C)C(c2cc(Br)ccc2OC)N1 (configuration not stated)	–	–	–	?	–	–
Cc1cc(C)c(C#N)c(SCc2nnc(-c3ccccc3)o2)n1	40	–	92	–	?	–
CC1Oc2ccccc2N(CC(=O)c2cccc(Cl)c2)C1=O (configuration not stated)	–	–	–	–	·	–
CCOC(=O)c1c(C)n(-c2ccc(C)cc2)c2ccc(OCC(O)CN3CCN(C)CC3)cc12 (configuration not stated)	–	–	–	9.3µM	–	·
CCOC(=O)c1c(C)n(C)c2ccc(OCC(O)Cn3c(C)nc4ccccc43)cc12 (configuration not stated)	–	–	–	10µM	·	–
